Test results published in the supplement of paper PMC13380429.
Values without a mark were called inactive.

Test system: Vero E6 infected with SARS-CoV-2
Test: inhibition of SARS-CoV-2 cytopathic effect; higher = more antiviral protection, active = above 15
Conditions: 48 h

SMILES	inhibition of SARS-CoV-2 cytopathic effect (1 nM)	inhibition of SARS-CoV-2 cytopathic effect (8.33 nM)	inhibition of SARS-CoV-2 cytopathic effect (100 nM)	inhibition of SARS-CoV-2 cytopathic effect (833.33 nM)	inhibition of SARS-CoV-2 cytopathic effect (10000 nM)
c1ccc2nc(N3CCNCC3)ccc2c1 [quipazine]	2.16%	-1.97%	-0.43%	1.22%	-2.16%
CNC(=O)c1ccc(-c2cnc3ncc(Cc4ccc5ncccc5c4)n3n2)cc1F	0.17%	-1.02%	-1.1%	2.22%	7.85%
c1ccc(CCNc2nc(-c3ccccc3)cs2)cc1 [fanetizole]	-2.03%	1.7%	-2.73%	-0.64%	1.58%
CC(C)NCC(O)c1cc(O)cc(O)c1 (stereo not given) [metaproterenol]	-0.95%	3.21%	0.75%	-1.4%	0.75%
CC(=O)CC/C=C(\C)CC/C=C(\C)CC/C=C(\C)CCC=C(C)C [teprenone]	-0.07%	1.34%	-1.34%	1.98%	0.16%
CCOP(=S)(OCC)Oc1cc(C)nc(C(C)C)n1 [dimpylate]	1.47%	-0.54%	2.07%	1.11%	-3.47%
CC#CCOC(=O)c1c(C)nc2sc3c(c2c1N)CCC(O)C3 (stereo not given)	1.8%	0.47%	3.12%	-0.32%	0.73%
COc1ccc(CC2NCCc3cc(OC)c(OC)cc32)cc1OC (stereo not given) [tetrahydropapaverine]	1.62%	0.89%	-0.93%	-3.46%	-3.09%
CCCCCCCC/C=C\CCCCCCCC(=O)N[C@@H](CO)Cc1ccc(O)cc1	0.56%	-0.46%	1.38%	1.23%	-2.65%
CN1Cc2c(C(=O)OC(C)(C)C)ncn2-c2ccsc2C1=O	2.57%	3.55%	1.79%	1.66%	-0.64%
COc1cc(C(=O)N2CCC(N3CCN(C)CC3)CC2)ccc1Nc1ncc2c(n1)N(C)c1ccccc1C(=O)N2C	0.64%	-0.23%	2.57%	1.89%	-6.43%
O=C(O)c1cc(O)c2c3nc4ccccc4oc-3cc(=O)c2n1 [pirenoxine]	0.17%	3.09%	2.36%	-0.17%	3.17%
CCCN1CC(NS(=O)(=O)N(CC)CC)CC2Cc3c(O)cccc3CC21 (stereo not given) [quinagolide]	-1.57%	-0.18%	-0.29%	-13.8%	-6.37%
S=C(NC1CCCCC1)N1CCC(c2cnc[nH]2)CC1 [thioperamide]	1.24%	1.61%	-0.03%	0.28%	-2.39%
Cc1ccc(S(N)(=O)=O)cc1 [para-toluenesulfonamide]	3.73%	1.88%	1.14%	0.12%	-5.38%
O=C(O)/C=C/CO [trans-4-hydroxycrotonic-acid]	2.26%	3.93%	1.39%	5.18%	4.35%
C[C@]12CC[C@@H]3c4ccc(O)cc4CC[C@H]3[C@@H]1CC[C@@H]2O [estradiol]	1.43%	2.24%	-0.69%	-2.04%	-1.69%
CN1CCC(=C2c3ccccc3C=Cc3ccccc32)CC1 [cyproheptadine]	1.35%	-0.26%	-1.02%	-0.75%	-4.89%
CN(CC(=O)O)C(=N)N [creatine]	-2.18%	1.25%	-2.37%	-1.57%	-4.4%
CCOC(=O)NNc1ccc(N(CC)CC(C)O)nn1 (stereo not given) [cadralazine]	-0.85%	-0.3%	-1.93%	-1.81%	0.1%
COc1cccc(-c2ccc(NC(=O)C3=C(C(=O)O)CCC3)c(F)c2)c1	2.25%	3.22%	2.16%	5.63%	4.97%

SMILES	inhibition of SARS-CoV-2 cytopathic effect (1 nM)	inhibition of SARS-CoV-2 cytopathic effect (8.33 nM)	inhibition of SARS-CoV-2 cytopathic effect (100 nM)	inhibition of SARS-CoV-2 cytopathic effect (833.33 nM)	inhibition of SARS-CoV-2 cytopathic effect (10000 nM)
c1ccc(CN(CC2=NCCN2)c2ccccc2)cc1 [antazoline]	-3.99%	-2.45%	-2.58%	-1.01%	-3.78%
N=C(NCCCCCCNC(=N)NC(=N)Nc1ccc(Cl)cc1)NC(=N)Nc1ccc(Cl)cc1 [chlorhexidine]	3.47%	4.11%	4.83%	2.74%	-3.2%
Cc1[nH]cnc1CN1CCc2c(c3ccccc3n2C)C1=O [alosetron]	-0.13%	-3.23%	-3.51%	-1.58%	-2.24%
CC(C)(C)C(=O)C(Oc1ccc(Cl)cc1)n1ccnc1 (stereo not given) [climbazole]	-1.08%	1.03%	-1.59%	-1.58%	0.15%
O=C(O)c1ccc(OCCn2ccnc2)cc1 [dazoxiben]	1.06%	2.92%	3.5%	-0.21%	-0.65%
COC(=O)C[C@](O)(CCC(C)(C)O)C(=O)O[C@@H]1C(OC)=C[C@]23CCCN2CCc2cc4c(cc2[C@H]13)OCO4 [harringtonine]	1.51%	0.45%	-10.7%	19.9% (active)	-9.74%
CCOC(=O)c1ccc(N)cc1 [benzocaine]	-3.23%	-2.13%	-1.89%	-4.68%	-1.78%
c1cc(Nc2cc(C3CC3)n[nH]2)nc(Nc2ccc3[nH]cnc3c2)n1	-2.31%	-1.82%	-0.35%	-0.79%	5.62%
CN(C)c1ccc(/C=C2\C(=O)Nc3ccccc32)cc1	2.81%	-0.37%	1.44%	2.25%	0.95%
Fc1ccc(CNc2ncnc3ccc(F)cc23)cc1 [spautin-1]	-1.85%	-0.71%	-0.05%	-0.85%	-1.95%
CCc1cc(O)c(Oc2ccc(C(N)=O)cc2F)cc1F	0.22%	-0.22%	0.21%	-0.53%	-0.97%
Cc1[nH]c(=O)c(C#N)cc1-c1ccncc1 [milrinone]	1.1%	-2.54%	-1.13%	-1.41%	0.27%
CC(=O)N(CC(O)CO)c1c(I)c(C(=O)NCC(O)CO)c(I)c(C(=O)NCC(O)CO)c1I (stereo not given) [iohexol]	-1.99%	-0.81%	-1.68%	-0.74%	2.67%
COc1ccccc1CC(=N)N1C[C@@H]2C(=O)CCC(c3ccccc3)(c3ccccc3)[C@@H]2C1	-0.54%	2.21%	1.93%	3.76%	-2.17%
C[C@H](CCC(=O)O)[C@H]1CC[C@H]2[C@@H]3C[C@H](O)[C@@H]4C[C@H](O)CC[C@]4(C)[C@H]3CC[C@]12C [Hyodeoxycholic acid (HDCA)]	-1.55%	0.2%	1%	2.52%	-1.93%
COC1=C2C[C@@H](C)C[C@H](OC)[C@H](O)[C@@H](C)/C=C(\C)[C@H](OC(N)=O)[C@@H](OC)/C=C\C=C(/C)C(=O)NC(=CC1=O)C2=O [geldanamycin]	1.08%	2.06%	0.35%	-3.32%	-4.4%
OCCN1CCN(CCCN2c3ccccc3Sc3ccc(Cl)cc32)CC1 [perphenazine]	1.39%	1.94%	0.83%	-2.86%	2.67%
C[C@](N)(Cc1ccc(O)cc1)C(=O)O [metirosine]	2.52%	2.13%	7.36%	2.34%	2.26%
CCN(CC)CCOC(=O)c1cc(Cl)c(N)cc1OC	3.29%	3.49%	1.89%	-0.08%	-0.47%
CC(C)c1cnn2c(NCc3ccccc3)cc(NCCCCCCN)nc12	2.49%	-1.33%	-2.16%	1.83%	-12.8%
